# High-throughput results (PubChem)
# Shown are actives, neighbours in structure and some others; about 2.4% of the full set was active somewhere.
# PREPL inh: inhibits the human prolyl oligopeptidase-like enzyme; 320,000 tested, 0.68% active; recombinant PREPL, fluorescence polarization activity-based probe; Q4J6C6; AID 2751; inhibition, % at 5.96 µM; in the data active = inhibition above about 43%;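 note: 0% = enzyme with DMSO and 100% = wells lacking enzyme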
# Target sequence (Q4J6C6 whole entry, looked up): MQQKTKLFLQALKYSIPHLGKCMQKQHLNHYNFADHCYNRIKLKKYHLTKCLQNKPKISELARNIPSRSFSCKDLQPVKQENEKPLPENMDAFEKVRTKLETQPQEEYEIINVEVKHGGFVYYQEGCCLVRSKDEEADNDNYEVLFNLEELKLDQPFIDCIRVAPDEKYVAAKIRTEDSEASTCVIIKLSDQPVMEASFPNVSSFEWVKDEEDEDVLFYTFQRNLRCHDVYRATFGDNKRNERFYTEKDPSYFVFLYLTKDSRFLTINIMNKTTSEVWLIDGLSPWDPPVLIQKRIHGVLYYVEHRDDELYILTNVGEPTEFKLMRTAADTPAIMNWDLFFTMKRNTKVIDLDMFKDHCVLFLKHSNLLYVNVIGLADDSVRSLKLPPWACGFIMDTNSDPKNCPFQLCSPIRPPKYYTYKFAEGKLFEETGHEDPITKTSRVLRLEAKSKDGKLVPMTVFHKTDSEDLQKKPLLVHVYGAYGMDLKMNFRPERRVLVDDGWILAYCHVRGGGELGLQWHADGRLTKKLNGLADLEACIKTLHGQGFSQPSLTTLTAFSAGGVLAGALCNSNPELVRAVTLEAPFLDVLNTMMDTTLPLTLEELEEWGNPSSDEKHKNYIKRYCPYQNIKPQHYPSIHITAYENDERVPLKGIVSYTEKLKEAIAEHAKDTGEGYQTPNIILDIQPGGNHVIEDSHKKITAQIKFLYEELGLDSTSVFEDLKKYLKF
# PP5 primary: inhibitors of human protein phosphatase 5 (PP5); P53041; purified PP5c, OMFP substrate fluorescence; inhibition, % at 6.7 µM; 320,000 tested, 0.18% active; AID 1987;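 active = inhibition above the campaign's mean inhibition across all tested compounds plus 3 SD, cut at about 9.5% in these data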;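 note: 0% = DMSO only and 100% = 100 µM cantharidin control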
# Rpn11 inh: blocks the human proteasome subunit Rpn11 | O00487 | human 26S proteasome, Ub4-pepOG fluorescence polarization; 20S core pre-blocked with epoxomicin | inhibition, % at 20 µM | 360,000 tested, 0.59% active | AID 588493;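 active = inhibition at 20 µM, scaled to each plate's controls, above about 33%, limit read from the data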
# NadD inh: NadD (S. aureus) enzyme inhibition | purified NadD enzyme, colorimetric absorbance read-out | AID 602399 | inhibition, % at 20 µM | 360,000 tested, 0.78% active; in the data active = inhibition above about 26%
# PP1 inh: PP1-alpha (human) inhibition in PP5 counter-screen | P62136 | purified PP1alpha, OMFP fluorescence | inhibition, % at 6.7 µM | 320,000 tested, 0.9% active | AID 2235;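 active = inhibition above the mean inhibition of all tested compounds plus 3 SD, computed separately for each screening campaign, cut at about 15% in these data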
# NadD inh conf: NadD (S. aureus) inhibition, single concentration confirmation | shares compounds with NadD inh | inhibition, % at 20 µM | 2,000 tested, 13% active | AID 624309 | purified S. aureus NadD, colorimetric enzyme assay; in the data active = inhibition mostly above about 42%, no sharp cut-off; inactive = mostly below about 42%
# * marks the source's active call; other numbers are inactive results; . = no result given.
SMILES,PREPL inh,PP5 primary,Rpn11 inh,NadD inh,PP1 inh,NadD inh conf
O=Cc1ccc(OC(=O)Cc2ccc(F)cc2)cc1,-7.9,-0.3,.,.,0.6,.
Oc1c(I)cc(I)c2cccnc12,3.2,-0.6,30.3,45.6*,3.3,6.2
COC(=O)Cn1c(=NC(=O)c2nc3ccccc3s2)sc2cc(S(C)(=O)=O)ccc21,2.7,-1.0,.,.,0.4,.
CCOc1ccc(C2C(C(=O)Nc3ccccc3)=C(C)N=c3s/c(=C/c4cccc(OCC(=O)O)c4)c(=O)n32)cc1 (stereo not drawn),-44.3,3.0,15.2,33.1*,7.3,44.1
Cc1nc(SCc2nc3ccc(F)cc3[nH]2)c2oc3ccccc3c2n1,-17.0,.,11.0,2.7,.,.
COc1ccc(COc2cc(-c3cccc(OC)c3)nc3ccc(NC(=O)c4cccnc4)cc23)cc1,-26.0,2.2,3.2,5.8,0.3,.
CCN=C1NN=C(c2cc(C)n(Cc3ccco3)c2C)CS1,18.7,-0.1,7.2,37.1*,10.8,6.9
COc1cc2oc(=O)cc(CN3CCN(c4ccc(Cl)c(Cl)c4)CC3)c2cc1Cl,.,.,20.8,38.9*,.,13.1
Cc1ccc(-n2c(C)cc(/C=C3\SC(=O)NC3=O)c2C)cc1,-3.3,1.3,-2.4,9.3,2.1,.
Cc1ccc(S(=O)(=O)N(C)CC(=O)Nc2nc3ccccc3s2)cc1,-73.4,5.4,-12.0,-3.9,0.1,.
CC(C)(CNC(=O)c1ccc(-c2ccccc2Cl)o1)N1CCOCC1,14.5,4.4,-0.1,1.1,-4.9,.
CCCS(=O)(=O)NC(=O)C1(C)CCCN(C(=O)c2ccccc2Br)C1 (stereo not drawn),.,.,-8.5,-1.9,.,.
O=C(CSc1nc2scc(-c3ccco3)c2c(=O)n1-c1ccccc1)NCC1CCCO1 (stereo not drawn),9.9,2.7,19.6,30.1*,6.8,37.3
Cc1c(Cl)cccc1NC(=S)Nc1ccc(S(=O)(=O)Nc2ncccn2)cc1,10.6,.,-2.6,-2.4,.,.
Cc1ccc(C(=O)OCC(=O)Nc2sc3c(c2C#N)CCCC3)cc1NC(=O)c1ccco1,4.4,-1.4,20.0,58.7*,11.2,17.2
Cc1[nH]c2ccc(C(=O)NCCCN3CCCCC3)cc2c1C,11.6,1.7,-8.4,-0.2,-2.4,.
N#C/C(=C/c1ccc(-c2cccc([N+](=O)[O-])c2)o1)C(=O)Nc1nc(-c2cccs2)cs1,.,.,5.1,45.6*,.,-9.3
O=C1CC(c2ccco2)Cc2nc(Nc3nc(-c4ccccc4)c4ccccc4n3)ncc21 (stereo not drawn),-6.3,0.2,4.4,57.2*,26.2*,31.9
Cc1ccc(CNC(=O)c2ccc(N3CCC4(CC3)CC(c3cccc(Br)c3)=NO4)c(NC(=O)c3ccc(Br)cc3)c2)cc1,-14.1,.,36.2,28.5,.,.
O=C(CCNC(=O)c1ccco1)Nc1ccc(Cl)cc1F,-8.7,0.9,5.8,3.4,4.8,.
C=C(C)[C@@H]1CC[C@]2(C(=O)O)CC[C@]3(C)[C@H](CC[C@@H]4[C@@]5(C)CC[C@H](O)C(C)(C)[C@@H]5CC[C@]43C)[C@@H]12,2.4,-0.5,4.5,52.9*,-0.7,12.6
C[C@H](CO)N1C[C@H](C)[C@@H](CN(C)S(=O)(=O)c2ccccc2)Oc2ccc(NS(=O)(=O)c3ccccc3)cc2C1=O,5.7,.,-4.7,2.6,.,.
CC1=C(C(=O)OC(C)C)C(c2ccc(Cl)cc2)n2c(sc(=Cc3ccc(OCC(=O)O)cc3)c2=O)=N1 (stereo not drawn),.,.,.,30.5*,.,13.6
Cc1ccc(-c2n[nH]c(=S)n2/N=C/C=C/c2ccccc2[N+](=O)[O-])cc1,21.0,0.5,0.8,34.9*,11.4,20.1
Cc1ccc(C2C(C=Nc3c(C)n(C)n(-c4ccccc4)c3=O)=C(c3ccccc3)Oc3ccccc32)cc1 (stereo not drawn),-0.5,4.1,0.4,37.8*,6.8,10.9
SMILES,PREPL inh,PP5 primary,Rpn11 inh,NadD inh,PP1 inh,NadD inh conf
CC(C)Nc1nc(NCCN2CCCC2)c2sc(-c3ccccc3)cc2n1,.,.,1.0,34.5*,.,-20.8
N#Cc1cccnc1N1CCN(C(=O)c2cccc3c2C(=O)c2ccc(-c4ccc(Cl)c(C(F)(F)F)c4)cc2S3(=O)=O)CC1,11.2,.,7.6,35.2*,.,2.8
COc1ccccc1Cc1c(-c2ccco2)nc2ccc(Cl)cn12,.,.,20.0,29.7*,.,6.5
CCN1CCN(CCCNC(=O)c2cc3c(=O)[nH]c4ccccc4c3s2)CC1,-1.5,1.7,0.9,0.3,-0.5,.
COc1ccc(-n2c(SCC(=O)NNC(=O)c3ccc(C)cc3)nnc2-c2ccncc2)cc1,10.7,0.4,-3.2,8.0,0.8,.
COc1cc(NS(=O)(=O)c2ccc(NC(=S)NC(=O)c3sc4ccccc4c3Cl)cc2)ncn1,-0.1,2.7,17.0,49.6*,-1.6,14.4
COCCn1c(C)cc(C2=NNC(=Nc3ccccc3)SC2)c1C,10.7,-3.8,4.9,35.7*,8.9,3.6
COc1cccc(CNc2ccc3[nH]c(=O)[nH]c3c2)c1OCc1ccc(F)cc1,.,.,7.5,1.1,.,.
COc1ccc(-c2ccc3[nH]c4c(c3c2)CCN2C[C@@H]([C@H](C)OC(=O)Nc3cc(Cl)cc(Cl)c3)[C@@H](N(C)C(=O)Nc3cc(Cl)cc(Cl)c3)C[C@@H]42)cc1,.,.,27.3,37.6*,.,0.8
O=C(/C=C/c1ccco1)NC(=S)Nc1cc(-c2nc3ccccc3s2)ccc1Cl,0.5,1.4,25.0,52.1*,1.7,1.3
COc1ccc(-c2noc(CCCC(=O)NCC3CCCO3)n2)cc1 (stereo not drawn),-3.2,0.0,-5.3,-2.5,2.5,.
Cc1cc2cc(C(c3nnnn3Cc3ccco3)N3CCc4ccccc43)c(=O)[nH]c2cc1C (stereo not drawn),-4.3,3.9,12.9,32.3*,6.0,25.5
COc1cc(C2C(C#N)=C(N)Oc3c2ccc2ccccc32)ccc1OCC(=O)Nc1cccc(C)c1 (stereo not drawn),33.6,2.2,13.9,29.9*,14.1,40.7
O=C(CCc1nnc(CCCCc2ccccc2)o1)NCCCc1cccnc1,13.3,-1.6,0.7,-0.6,-3.3,.
COc1cc(/C=C/C(=O)OCC(=O)NCCc2ccc(S(N)(=O)=O)cc2)ccc1OCC#N,.,.,0.9,4.1,.,.
CC[C@H](C)/C=C(C)/C=C/C(=O)Cc1cc(O)c(C)c(O)c1C=O,8.1,3.2,38.7,33.2*,1.1,13.6
Cc1nn(-c2ccccc2)c(C)c1/C=N/NC(=O)CSc1nc2ccccc2c(=O)n1-c1ccc(Br)cc1,-4.6,1.4,-0.9,30.1*,0.7,3.4
O=c1[nH]c(C2CCN(S(=O)(=O)c3ccc(F)cc3)CC2)nc2c1nnn2Cc1ccc2c(c1)OCCO2,1.1,2.9,-5.8,30.1*,2.9,32.3
COc1cc(/C=C/C(=O)c2ccc(NS(=O)(=O)c3ccc(C)cc3)cc2)ccc1OC(F)F,-3.4,0.9,-4.4,8.3,5.5,.
O=C(N/N=C/c1cc([N+](=O)[O-])ccc1Cl)c1cc(-c2ccccc2)nc2ccccc12,-3.1,0.3,-0.9,35.7*,-0.6,-0.6
